In general, inhibition refers to the drop in the measured response relative to a control, in per cent.

The target in experiment [1] is Serine/threonine-protein kinase MARK2 (Homo sapiens) (UniProt Q7KZI7). The conditions noted are these: at 1 µM.
The target of experiment [2] is PAS domain-containing serine/threonine-protein kinase (Homo sapiens) (UniProt Q96RG2). The conditions noted are these: at 0.1 µM.
Experiment [3] shares this target. The following applies: at 1 µM.
For experiment [4], the target named is Phosphorylase b kinase gamma catalytic chain, skeletal muscle/heart isoform (Homo sapiens) (UniProt Q16816). The following applies: at 0.1 µM.
Experiment [5] has the same target. The following applies: at 1 µM.
The target in experiment [6] is T1, Phosphorylase b kinase gamma catalytic chain, liver/testis isoform (Homo sapiens) (UniProt P15735).
T1 sequence (whole entry): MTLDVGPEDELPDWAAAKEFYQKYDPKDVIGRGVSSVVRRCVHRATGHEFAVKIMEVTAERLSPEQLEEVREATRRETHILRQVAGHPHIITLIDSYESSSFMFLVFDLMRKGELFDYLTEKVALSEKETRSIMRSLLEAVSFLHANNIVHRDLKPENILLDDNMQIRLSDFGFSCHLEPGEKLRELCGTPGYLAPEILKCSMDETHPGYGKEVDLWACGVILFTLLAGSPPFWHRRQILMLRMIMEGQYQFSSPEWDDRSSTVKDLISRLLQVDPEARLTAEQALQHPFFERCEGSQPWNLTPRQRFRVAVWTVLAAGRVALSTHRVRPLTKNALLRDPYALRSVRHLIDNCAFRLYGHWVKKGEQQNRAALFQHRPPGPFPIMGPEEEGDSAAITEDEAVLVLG
The following applies: at 0.1 µM.

Experiment [7] concerns the target T1, Phosphorylase b kinase gamma catalytic chain, liver/testis isoform (Homo sapiens). The conditions noted are these: at 1 µM.
The target in experiment [8] is Serine/threonine-protein kinase pim-1 (Homo sapiens) (UniProt P11309). The following applies: at 0.1 µM.
Experiment [9] shares this target. The following applies: at 1 µM.
The target in experiment [10] is Serine/threonine-protein kinase pim-2 (Homo sapiens) (UniProt Q9P1W9). The following applies: at 0.1 µM.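 Further: reported value is the mean percent inhibition of PIM2, measured in the GSK PKIS kinase inhibitor set screen.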
Serine/threonine-protein kinase pim-2 (Homo sapiens), sequence (Q9P1W9 whole entry, looked up): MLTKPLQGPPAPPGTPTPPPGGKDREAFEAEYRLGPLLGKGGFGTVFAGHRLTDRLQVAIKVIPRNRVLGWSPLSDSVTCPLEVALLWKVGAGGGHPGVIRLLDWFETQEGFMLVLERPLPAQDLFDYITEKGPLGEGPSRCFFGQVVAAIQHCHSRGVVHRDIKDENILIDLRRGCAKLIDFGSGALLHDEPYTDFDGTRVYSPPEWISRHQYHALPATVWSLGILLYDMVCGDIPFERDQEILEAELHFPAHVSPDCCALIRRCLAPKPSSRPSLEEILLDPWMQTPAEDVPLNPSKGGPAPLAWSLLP

PAS domain-containing serine/threonine-protein kinase (Homo sapiens), sequence (Q96RG2 whole entry, the tested form may be a part): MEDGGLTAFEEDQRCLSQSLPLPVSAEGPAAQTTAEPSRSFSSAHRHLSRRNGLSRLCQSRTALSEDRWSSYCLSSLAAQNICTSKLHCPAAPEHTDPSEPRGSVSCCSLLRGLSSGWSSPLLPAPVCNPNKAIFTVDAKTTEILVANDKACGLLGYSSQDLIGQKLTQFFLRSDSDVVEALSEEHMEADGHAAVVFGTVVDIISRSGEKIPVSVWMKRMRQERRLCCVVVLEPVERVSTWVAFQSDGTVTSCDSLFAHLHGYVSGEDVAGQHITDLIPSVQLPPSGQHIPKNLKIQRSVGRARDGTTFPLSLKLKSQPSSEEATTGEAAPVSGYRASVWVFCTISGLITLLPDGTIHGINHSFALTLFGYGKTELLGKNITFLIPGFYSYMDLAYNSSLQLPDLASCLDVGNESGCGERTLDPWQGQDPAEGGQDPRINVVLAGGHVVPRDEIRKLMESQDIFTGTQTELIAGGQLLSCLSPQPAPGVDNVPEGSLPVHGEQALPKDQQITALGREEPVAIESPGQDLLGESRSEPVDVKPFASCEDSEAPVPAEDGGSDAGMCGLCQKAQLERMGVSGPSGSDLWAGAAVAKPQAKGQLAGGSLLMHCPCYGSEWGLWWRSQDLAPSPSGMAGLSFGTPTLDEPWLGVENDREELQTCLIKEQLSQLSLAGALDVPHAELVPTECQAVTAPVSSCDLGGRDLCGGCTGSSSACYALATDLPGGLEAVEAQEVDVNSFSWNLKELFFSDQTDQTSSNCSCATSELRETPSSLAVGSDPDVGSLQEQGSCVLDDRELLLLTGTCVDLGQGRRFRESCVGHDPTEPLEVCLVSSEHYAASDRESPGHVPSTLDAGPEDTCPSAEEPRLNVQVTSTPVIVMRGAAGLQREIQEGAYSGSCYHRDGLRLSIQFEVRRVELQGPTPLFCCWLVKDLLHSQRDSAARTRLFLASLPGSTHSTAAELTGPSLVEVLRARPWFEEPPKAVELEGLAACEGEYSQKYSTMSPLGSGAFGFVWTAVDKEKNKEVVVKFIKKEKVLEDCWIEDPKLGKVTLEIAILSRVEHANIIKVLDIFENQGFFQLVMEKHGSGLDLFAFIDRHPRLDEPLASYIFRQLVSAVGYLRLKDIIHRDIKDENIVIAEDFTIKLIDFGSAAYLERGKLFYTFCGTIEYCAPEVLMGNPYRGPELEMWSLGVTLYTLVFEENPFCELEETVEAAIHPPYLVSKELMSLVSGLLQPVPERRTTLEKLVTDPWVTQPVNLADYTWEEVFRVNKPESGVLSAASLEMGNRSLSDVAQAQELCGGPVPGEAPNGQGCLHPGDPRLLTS
Serine/threonine-protein kinase MARK2 (Homo sapiens), sequence (Q7KZI7 whole entry, the tested form may be a part): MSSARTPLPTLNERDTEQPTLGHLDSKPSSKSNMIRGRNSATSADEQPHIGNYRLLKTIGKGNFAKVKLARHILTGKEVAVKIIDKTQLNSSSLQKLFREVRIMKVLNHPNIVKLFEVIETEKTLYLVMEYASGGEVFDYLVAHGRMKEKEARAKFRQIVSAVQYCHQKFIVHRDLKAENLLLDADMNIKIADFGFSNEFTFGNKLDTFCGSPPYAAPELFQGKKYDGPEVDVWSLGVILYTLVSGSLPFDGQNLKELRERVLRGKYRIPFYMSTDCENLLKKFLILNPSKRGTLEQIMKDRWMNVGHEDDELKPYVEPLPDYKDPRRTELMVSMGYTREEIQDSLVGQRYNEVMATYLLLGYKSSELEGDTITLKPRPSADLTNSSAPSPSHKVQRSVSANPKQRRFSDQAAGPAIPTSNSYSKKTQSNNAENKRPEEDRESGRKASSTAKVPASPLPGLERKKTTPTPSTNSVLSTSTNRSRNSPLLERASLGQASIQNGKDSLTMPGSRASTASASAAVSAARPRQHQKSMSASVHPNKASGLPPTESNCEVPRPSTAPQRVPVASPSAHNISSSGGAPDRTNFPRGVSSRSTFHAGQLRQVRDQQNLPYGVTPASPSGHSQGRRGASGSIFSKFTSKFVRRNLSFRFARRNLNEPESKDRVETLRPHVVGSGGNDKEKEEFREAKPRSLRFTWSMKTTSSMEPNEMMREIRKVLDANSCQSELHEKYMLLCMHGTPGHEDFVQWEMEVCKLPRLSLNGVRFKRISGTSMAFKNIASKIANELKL
Phosphorylase b kinase gamma catalytic chain, skeletal muscle/heart isoform (Homo sapiens), sequence (Q16816 whole entry, looked up, canonical isoform): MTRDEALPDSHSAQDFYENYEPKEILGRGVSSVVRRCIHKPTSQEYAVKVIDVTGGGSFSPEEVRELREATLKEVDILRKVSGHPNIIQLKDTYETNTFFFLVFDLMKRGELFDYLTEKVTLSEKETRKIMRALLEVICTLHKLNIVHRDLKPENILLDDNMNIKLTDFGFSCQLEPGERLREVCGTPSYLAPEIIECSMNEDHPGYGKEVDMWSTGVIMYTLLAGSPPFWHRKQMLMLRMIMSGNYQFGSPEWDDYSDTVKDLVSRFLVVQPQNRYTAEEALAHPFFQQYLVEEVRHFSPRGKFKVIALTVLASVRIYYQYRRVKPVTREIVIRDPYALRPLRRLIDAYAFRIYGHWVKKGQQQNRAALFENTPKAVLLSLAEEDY
Serine/threonine-protein kinase pim-1 (Homo sapiens), sequence (P11309 whole entry, looked up): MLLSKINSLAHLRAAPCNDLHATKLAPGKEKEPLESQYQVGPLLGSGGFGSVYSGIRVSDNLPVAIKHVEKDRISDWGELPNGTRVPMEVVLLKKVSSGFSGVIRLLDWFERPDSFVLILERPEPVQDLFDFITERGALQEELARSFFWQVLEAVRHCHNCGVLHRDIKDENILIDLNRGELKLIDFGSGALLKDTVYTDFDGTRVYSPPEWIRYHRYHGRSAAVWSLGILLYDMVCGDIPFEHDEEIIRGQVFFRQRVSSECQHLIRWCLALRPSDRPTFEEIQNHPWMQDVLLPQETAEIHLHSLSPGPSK

For the compound `CCn1c(-c2nonc2N)nc2c(C#CC(C)(C)O)ncc(OC3CCNCC3)c21`, the inhibition in experiment [1] is 62.2%; in experiment [2], -0.02%; in experiment [3] it was 13.1%; in experiment [4] it was 1.52%; in experiment [5], 3.09%; in experiment [6] it was 4.06%. Moreover, the inhibition in experiment [7] amounted to 3.58%; in experiment [8] it was 2.62%; in experiment [9], 24.1%; in experiment [10] it was 1.16%.

Consider `COc1ccc(CNC(=O)c2ccc(-c3cc(-c4nnc(C)o4)ccc3C)cc2)cc1`, for which the inhibition in experiment [1] came out at 0.82%; in [2], 2.29%; in [3], 8.41%; in experiment [4], 3.84%; in [5] it was 6.56%; in experiment [6], 3.12%. Also, the inhibition came out at 9.31% in experiment [7], 1.62% in experiment [8], 1.96% in experiment [9] and 2.9% in experiment [10].

In the case of `CN(C)CCOc1ccc(-c2nc(-c3ccncc3)c(-c3ccc4c(c3)CC/C4=N\O)[nH]2)cc1`, the inhibition in experiment [1] was 0.92%; in experiment [2], -0.26%; in [3], 0.36%; in [4], 1.18%; in experiment [5] it was 7.7%; in experiment [6], 3.65%. The inhibition in [7] was 5.28%; in experiment [8], 1.13%; in [9], 1.48%; in [10], -0.23%.

On to `COc1ccc2c(-c3ccnc(Nc4cccc(OC(F)(F)F)c4)n3)cnn2n1`, for which the inhibition in [1] was 2.62%; in [2], -0.05%; in experiment [3], 0.2%; in experiment [4] it was 2.28%; in experiment [5], 8.92%; in experiment [6], 6.32%. Besides, the inhibition was 8.34% in experiment [7], 1.24% in [8], 0.36% in [9] and -0.29% in [10].

With `COC(=O)Nc1nc2ccc(S(=O)(=O)c3ccc(NC(=O)Nc4cc(C(F)(F)F)ccc4F)cc3)cc2[nH]1`, the inhibition in experiment [1] is 1.75%; in experiment [2] it was 0.31%; in [3] it was -0.77%; in experiment [4], 1.75%; in experiment [5], 1.03%; in experiment [6], 2.73%. Further, the inhibition in experiment [7] was 0.31%; in [8] it was 0.78%; in experiment [9] it was 1.71%; in experiment [10] it was -0.06%.

On to `CNC(=O)c1cc(-c2ccc(F)cc2)cc(-c2ccc(S(=O)(=O)N3CCCC3)cc2)c1N`, for which the inhibition is 1.52% in experiment [1]; 0.47% in [2]; -0.16% in [3]; 2.9% in experiment [4]; 4.24% in [5]; 3.8% in experiment [6]. Further, the inhibition was 3.18% in experiment [7], 0.06% in [8], 0.44% in [9] and -0.39% in experiment [10].

As to `CCn1c(-c2nonc2N)nc2c(C#CC(C)(C)O)nc(OC[C@H](N)c3ccccc3)cc21`, the inhibition in experiment [1] was 18.1%; in experiment [2], -0.65%; in [3], 8.04%; in [4], 2.23%; in experiment [5], -1.37%; in experiment [6], 2.76%. Besides, the inhibition in experiment [7] came out at 5.27%; in [8], 1.54%; in experiment [9], 3.63%; in [10], 0.71%.

On to `COc1cc(N2CCN(C(C)C)CC2)ccc1Nc1nc(Nc2ccc(F)cc2C(N)=O)c2cc[nH]c2n1`, for which the inhibition in experiment [1] was 39.3%; in experiment [2], -0.71%; in experiment [3], 2.69%; in [4], 58.2%; in experiment [5], 78.1%; in experiment [6] it was 19.1%. For the same compound, the inhibition in experiment [7] is 64.7%; in experiment [8], 3.27%; in experiment [9], 25.3%; in experiment [10] it was -0.44%.

For the compound `CCCN(CCS(C)(=O)=O)Cc1ccc(-c2ccc3ncnc(Nc4ccc(OCc5cccc(F)c5)c(Cl)c4)c3c2)o1`, the inhibition was -0.2% in [1]; 0.15% in experiment [2]; -0.42% in [3]; 1.09% in experiment [4]; 2.68% in experiment [5]; 1.93% in [6]. The inhibition was 1.35% in [7], 0.83% in experiment [8], 0.67% in [9] and -0.45% in experiment [10].

For `CCc1nn2ncccc2c1-c1ccnc(NC2CC2)n1`, the inhibition in experiment [1] turned out to be 1.56%; in [2], 1.03%; in [3], 0.63%; in experiment [4], 1.42%; in experiment [5], 2.68%; in [6] it was 2.15%. Also, the inhibition came out at 3.73% in experiment [7], 0.19% in experiment [8], 1.72% in [9] and 0.29% in experiment [10].

As to `Cc1cccc2c1NC(=O)/C2=N\Nc1ccc(S(N)(=O)=O)cc1`, the inhibition was 1.34% in experiment [1]; 0.5% in experiment [2]; -1.79% in experiment [3]; -1.4% in experiment [4]; 2.98% in experiment [5]; 3.6% in experiment [6]. The inhibition was 2.88% in [7], 1.4% in experiment [8], -0.19% in [9] and 0.28% in [10].

`COc1cc2ncn(-c3cc(OCc4ccccc4C(F)(F)F)c(C(=O)N(C)C)s3)c2cc1OC`: the inhibition in experiment [1] is -0.58%; in experiment [2], -1.08%; in [3] it was 0.41%; in [4] it was -0.58%; in [5] it was 1.87%; in experiment [6], -1.54%. Also, the inhibition was -0.32% in [7], 0.36% in experiment [8], -0.31% in [9] and -0.26% in [10].

In the case of `COc1cc(Nc2nccc(Nc3ccc4c(C)n[nH]c4c3)n2)cc(OC)c1OC`, the inhibition in experiment [1] was 8.17%; in [2] it was 1.32%; in experiment [3], 0.33%; in experiment [4], -0.65%; in [5] it was 5.26%; in experiment [6], 2.27%. Besides, the inhibition worked out at 0.52% in experiment [7], 1.13% in experiment [8], 1.26% in experiment [9] and 1.46% in experiment [10].

On to `CCn1c(-c2nonc2N)nc2ccccc21`, for which the inhibition in experiment [1] amounted to 2.79%; in [2], 1.01%; in experiment [3], 0.51%; in experiment [4] it was 2.03%; in experiment [5], 2.71%; in experiment [6], 3.71%. For the same compound, the inhibition in experiment [7] was 0.96%; in experiment [8], 0.21%; in [9] it was 4.54%; in experiment [10] it was -0.12%.

Take `Cc1ccc2c(-c3ccnc(Nc4ccccc4)n3)c(-c3ccc(F)cc3)nn2n1`: the inhibition in experiment [1] was 1.15%; in [2], 0.46%; in [3], -1.64%; in [4] it was 1.5%; in experiment [5] it was 4.45%; in [6], 4.39%. The inhibition in [7] is 1.91%; in experiment [8] it was -0.18%; in experiment [9] it was -0.05%; in experiment [10] it was -0.3%.

As for `COc1cc(/C=N/Nc2ncnc3[nH]ncc23)ccc1O`, the inhibition in experiment [1] is 17.5%; in experiment [2] it was -0.24%; in [3], 1.75%; in experiment [4] it was 4.58%; in [5] it was 16.6%; in experiment [6] it was 4.03%. In addition, the inhibition stood at 8.53% in experiment [7], 1.55% in [8], 10.9% in experiment [9] and 0.15% in experiment [10].

(Values after ChEMBL document CHEMBL1961873, “Compounds: GSK PKIS; Assays: Nanosyn kinase panel” (2012).)
